Experimental data as given in PubChem BioAssay (NCI).
This is part of a sample that, as a whole, favours compounds with a hit. Of some 79,000 tested, about 15% had one in any assay. No stated cut-off is given here; in the data, active means growth inhibition above about 70%; inactive means the rest.

Key:
[1] = NCI Yeast Anticancer Drug Screen. Data for the rad50 strain (AID 155);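 further: 0% = growth of vehicle-only cultures of the same strain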; settings: S. cerevisiae rad50 strain growth inhibition; at 50.0 µM; hits give high values
Method in brief: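 Yeast carrying a defined DNA repair defect were exposed to test compounds, and growth was compared with vehicle-treated controls to give percent inhibition.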

[2] = NCI Yeast Anticancer Drug Screen. Data for the mec2-1 strain (AID 157); settings: S. cerevisiae mec2-1 strain, at 50.0 µM, hits give high values
Method in brief: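 Compounds were applied to mec2-1 yeast cells. Their growth was then compared with that of vehicle-treated cultures to give growth inhibition.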

[3] = NCI Yeast Anticancer Drug Screen. Data for the sgs1 mgt1 strain (AID 161);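 further: 0% = growth of cultures given vehicle only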; settings: S. cerevisiae sgs1 mgt1 strain, at 50.0 µM, hits give high values
Method in brief: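 Percent growth inhibition was derived by comparing compound-exposed mutant yeast with vehicle-exposed cultures. The strain carries alterations in DNA damage repair.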

[4] = NCI Yeast Anticancer Drug Screen. Data for the cln2 rad14 strain (AID 165);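 further: 0% = growth equal to vehicle treated cultures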; settings: S. cerevisiae cln2 rad14 strain, at 50.0 µM, hits give high values
Method in brief: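 Strain: cln2 rad14 yeast, altered in cell cycle control and DNA damage repair. Read-out: growth inhibition vs vehicle.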

[5] = NCI Yeast Anticancer Drug Screen. Data for the bub3 strain (AID 167); settings: S. cerevisiae bub3 mutant strain, at 50.0 µM, hits give high values
Method in brief: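 Compounds were applied to a genetically altered yeast strain carrying a cell-cycle control defect. Growth inhibition was scored against vehicle-treated controls.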

[6] = NCI Yeast Anticancer Drug Screen. Data for the mlh1 rad18 strain (AID 175); settings: S. cerevisiae mlh1 rad18 strain growth inhibition; at 50.0 µM; hits give high values
Method in brief: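 A repair-deficient yeast strain is exposed to test compound, and growth is scored relative to vehicle-treated controls.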

Measured: growth inhibition

CCOC(=O)C(Cc1cc(N)c(O)c(N)c1)NC(C)=O (stereo unspecified)
inactive: [1] 1.95% | [2] -4.95% | [3] -1.5% | [4] 6.8% | [5] -1.45% | [6] -0.85%

CC1(C(=O)O)CCCN1 (stereo unspecified)
inactive: [1] 9.35% | [2] -7.6% | [3] -20.6% | [4] 15.4% | [5] -0.95% | [6] -9%

CCCC1C(C#N)(C#N)C(C#N)=C(N)C1(C)C(C)=O (stereo unspecified)
inactive: [1] 3.4% | [2] 6.8% | [3] -18.7% | [4] 0.4% | [5] -23.8% | [6] -34.9%

Cn1c(CC(O)(C(F)(F)Cl)C(F)(F)Cl)cc(=O)n1-c1ccccc1
inactive: [1] 41.6% | [2] 1.3% | [3] 8.7% | [4] 6.25% | [5] 7% | [6] 7.2%

COC(=O)CCC(N)C(=O)NC(Cc1ccccc1)C(=O)NC(C)C(=O)NC1C(O)OC(CO)C(O)C1O (stereo unspecified)
inactive: [1] 3.95% | [2] 15.8% | [3] 4.75% | [4] -0.65% | [5] -7.6% | [6] -5.6%

O=CN1CCN(c2ccc3ccc(=O)[nH]c3n2)CC1
inactive: [1] -4.45% | [2] -24.2% | [3] 19.5% | [4] 9% | [5] -5.05% | [6] -14.2%

N#CC12CCC(O)C(CC1)C2=O (stereo unspecified)
inactive: [1] 20.2% | [2] 0.85% | [3] 10.1% | [4] 15.2% | [5] -4.25% | [6] 20.6%

CCON=C(c1ccc(Cl)cc1)c1ccc(Cl)cc1
inactive: [1] 2.45% | [2] -21.6% | [3] 12.7% | [4] 16.8% | [5] 26.1% | [6] 1.4%

COc1ccc(OC)c(NCc2ccccc2)c1
inactive: [1] -8.6% | [2] -2.5% | [3] -13.9% | [4] -88.5% | [5] -0.4% | [6] 3.65%

COC(=O)c1nnn(-c2cc(Cl)ccc2Cl)c1C(=O)c1ccc(OC)cc1
inactive: [1] -13.1% | [2] 3.8% | [3] -12.7% | [4] 53.7% | [5] 37.4% | [6] -3.25%

O=C(/C=C/c1ccccc1)NC(Cc1ccccc1)C(=O)O (stereo unspecified)
inactive: [1] -21% | [2] -11.4% | [3] -8.25% | [4] -5.55% | [5] -14.1% | [6] -12.2%

CCCCCCC(C)Cl (stereo unspecified)
inactive: [1] 18.9% | [2] -6.05% | [3] 15.8% | [4] 23.7% | [5] 5.9% | [6] 1.05%

CC(CC(C)(C)C)C(=O)O (stereo unspecified)
inactive: [1] -4.05% | [2] -5.75% | [3] 2.55% | [4] 1.2% | [5] 6.85% | [6] 7.25%

C=NNC(=O)c1ccncc1
inactive: [1] -10.4% | [2] -6.1% | [3] 6.4% | [4] -37.5% | [5] 12.8% | [6] 5.9%

Cc1ccc(S(=O)(=O)N2CCC[C@@H]2C(=O)O[C@@H]2CCC3CC=CC32)cc1 (stereo partly specified)
inactive: [1] 3.65% | [2] -17.3% | [3] 10.2% | [4] -1.8% | [5] -12.3% | [6] -0.1%

NC(=S)N=Nc1c(O)[nH]c2ccccc12
inactive: [1] 12.8% | [2] -9.8% | [3] -5.9% | [4] 4.85% | [5] 9.95% | [6] 6.55%

CCCN(CCC)NC(=O)c1ccc(N=NN(C)C)cc1
inactive: [1] 0.15% | [2] 32.8% | [3] 8.4% | [4] -5.3% | [5] 39.9% | [6] 21%

N#Cc1ccc([N+](=O)[O-])n1CCO
inactive: [1] 9.7% | [2] 8.7% | [3] 35% | [4] -0.05% | [5] 15.6% | [6] 19.3%

CC1COC(c2ccc(Cl)cc2)O1 (stereo unspecified)
inactive: [1] 12.2% | [2] 18.1% | [3] 22% | [4] 20.4% | [5] -1.25% | [6] 12.7%

c1ccc(-c2cc3c(nn2)[nH]c2ccccc23)cc1
inactive: [1] 14.4% | [2] -1.95% | [3] -2.25% | [4] -30.2% | [5] -15.8% | [6] 8.9%

CC(=O)NC(CSCN(C)c1nc(N(C)C)nc(N(C)C)n1)C(=O)O (stereo unspecified)
inactive: [1] 7.5% | [2] -3.45% | [3] 2.95% | [4] 5.6% | [5] 8.2% | [6] 13.8%
